{"source": "PubChem BioAssay AID651598", "about": "(Sanford-Burnham Center for Chemical Genomics, 2012)", "note": "Where “and” joins values, the source holds several entries; their conditions need not be identical. Identical values can stand only once."}
{"biological_target": "Apelin receptor (Homo sapiens) (UniProt P35414)", "sequence (P35414 whole entry, looked up)": "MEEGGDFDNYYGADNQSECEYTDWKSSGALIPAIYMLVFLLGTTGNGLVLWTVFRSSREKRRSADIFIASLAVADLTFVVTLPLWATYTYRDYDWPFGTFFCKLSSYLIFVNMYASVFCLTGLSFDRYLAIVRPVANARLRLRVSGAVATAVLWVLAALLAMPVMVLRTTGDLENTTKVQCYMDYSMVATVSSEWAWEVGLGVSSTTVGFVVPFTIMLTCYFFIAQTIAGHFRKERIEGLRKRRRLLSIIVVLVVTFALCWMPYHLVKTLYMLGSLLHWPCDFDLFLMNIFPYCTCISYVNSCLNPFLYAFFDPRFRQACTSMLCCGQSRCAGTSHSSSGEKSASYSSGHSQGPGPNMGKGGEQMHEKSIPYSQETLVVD", "experiment": "APJ beta-arrestin recruitment blockade alongside CXCR6 – cell-based, DiscoveRx, panel, CHO-K1, counter-screen for CXCR6 antagonist project, SAR follow-up (AID 651598)", "conditions": "CHO-K1 PathHunter beta-arrestin luminescence, antagonist mode; run 2, at 80 µM (top of the series)"}
{"smiles": "COc1cc(C(=O)NC2CC3CCCC(C2)N3CC(=O)Nc2ccccc2)cc(OC)c1OC", "note": "(stereo not drawn)", "inhibition": "11.6% and 7.3% and -8.97%"}
{"smiles": "COc1cc(C(=O)NC2CCN(CC(=O)Nc3ccccc3)CC2)cc(OC)c1OC", "inhibition": "4.86%"}
{"smiles": "COc1cc(C(=O)NC2CC3CCC(C2)N3CC(=O)Nc2ccccc2)cc(OC)c1OC", "note": "(stereo not drawn)", "inhibition": "-3.64% and 3.22%"}
